Assay results published in the OligoGym collection.

Target: AATK
Assay: pooled miR-30 sensor sort-seq; sequence = guide strand
Conditions: shRNA
Further: reference of the scale not given here.

Sequence	sensor-assay potency score (higher = more potent)
TAGTTCTCGGTGTCATAGCCAC	-0.895
TTGCGTTCCAGGTCCTCGCAGA	-0.188
TTGCCTTCTGATCTCAGCGGAA	-0.981
TAGCTCATCCTCGCCAGTCAGC	-1.1
TTGTACTCAAAATTGAGGCCTC	0.126
TAGTCCTCTCTGTACTTGCAGT	-1.18
TTCTGATCTCAGCGGAACCGGG	-1.21
TTGATGGCAGACACCTCGCCAC	-0.828
TTCACCGTCAGGTCAGCCGTGA	-0.0686

Target: ABCA10
Assay: as above
Conditions: shRNA

Sequence	sensor-assay potency score (higher = more potent)
TTATTAACGATTAACAGGCTGG	-0.301
TATCACTAAATATAACTCCCAC	-0.516
TTCATTTATTCTATTGTCCAGA	-0.279
TTCTTCTTCGGGCTCTTCCGGA	-0.863
TATTCTTTTATAACATTTCTGA	0.0597
TTAGACAGAAATACTTTCCTAT	0.661
TTTATTTTAGCAAATACCCTGA	-0.0638
TTGAACATCTTCATCTTCTTCT	1.07
TTCTTTTATAACATTTCTGATT	-1.16
TTTATCATCAACATTTCCCAGC	-0.195
TTATTTTTTCTCCACTTGCGAA	-1.28

Target: ABCB11
Assay: as above
Conditions: shRNA

Sequence	sensor-assay potency score (higher = more potent)
TTTGCTGTCATGACCATCTATC	-0.277
TAGCTTTTGCATAACTTGGGGT	0.0681
TTCTTCTCATCTTGTAACCTTG	-0.836
TACAACTGCAGAGATCACCCTG	0.317
TAACCATCTTCTGACATGCAGT	-1.16
TTCTTGTAACTCAACGTCGTAG	-0.168
TAGACTTATGATCTACAACAGC	-1.33
TTGCACTCAGTACAACTGCAGA	-1.15
TAGAGTGAAGTAAACACCTTTC	-0.144
TTAGCTTTTGCATAACTTGGGG	-0.00733
TTGACTATCATCCCGATCTGAG	-0.211

Target: ABCD4
Assay: as above
Conditions: shRNA

Sequence	sensor-assay potency score (higher = more potent)
TTCGCTGTCAGTCCTCCTGGTC	-0.858
ATCTGCATGTGCTTGAACCTAA	-0.448
ATCGGCAGAACCTGAGTCGGGG	-0.759
ATGAGCTGGGTGAAGCAGCTGA	-0.109
TTACAGATCTCACACTTCCAGA	-0.864
TAGTCAAAGGTGTTGATGCCGA	-0.776
TCTCATCATCGGCAGAACCTGA	-0.963
TCGATCTTCGCTGTCAGTCCTC	-0.221
ATACCAGTTCCAGTCCACCTGC	-0.984
